From PubChem BioAssay
Sampled rows, rich in hits. Any-hit rate of the full collection: about 4.3%.
HSF1 inhib = HSF1 inhibition; 300,000 tested, 0.77% active; AID 2098; activity change, negative = inhibition, % at 7.5 µM (by protocol); NIH3T3-HGL HSE-luciferase, MG132-induced, luminescence 8 h; stronger effect = lower value;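 active = more than half of replicate wells show activity change below -50%, luminescence cut by over half; inconclusive = some wells, but at most half, below -50%; inactive = no replicate well below -50%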;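 note: luciferase reports HSF-1 transcriptional activity via heat shock element; 0% = median of DMSO wells and -100% = zero luminescence signal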
HSF1 activator = increases HSF-1 driven luciferase reporter signal; NIH3T3-HGL HSF-1 luciferase reporter, MG132, 8 h; 100% = twice DMSO control signal; activation, % at 9 µM; 300,000 tested, 1.7% active; AID 504408;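 active = mean replicate activation of at least 50% with a set share of replicates each reaching 50%; inconclusive = only one of those two conditions met; inactive = mean below 50% and too few replicates reaching it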;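 note: 0% = median of the neutral control wells and 100% = twice that signal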
Wnt act = activators of Wnt/beta-catenin signaling | Wnt/beta-catenin reporter cell assay, activator, plate reader | activation, % at 9.35 µM | 300,000 tested, 1.2% active | AID 743398; in the data active = activation above about 30%, passing the limit was not always enough; inconclusive = no clear call, values can overlap the other calls;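 note: 0% = neutral control wells and 100% = positive control wells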
SMARCA2 act = activators of SMARCA2 function; MG213 cells, MMTV-luciferase reporter, dexamethasone, overnight; activation, % at 9.1 µM; 370,000 tested, 1% active; in the data active = activation above about 7.8%;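 note: 0% = vehicle wells and 100% = reference activator wells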
MITF act = activators of MITF-driven TRPM1 promoter activity in SK-MEL-5 cells; AID 588334; SK-MEL-5 TRPM1-promoter luciferase, 24 h; % of positive control, neutral wells = 0; activation, % at 12.5 µM; 300,000 tested, 0.75% active;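 active = mean activation of at least 80% with every replicate also reaching 80%; inconclusive = mean reaches 80% but some replicate falls short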;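 note: 0% = neutral control wells and 100% = parthenolide positive control wells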
esBAF inh = inhibitors of esBAF chromatin remodeling in mouse ES cells; Bmi1-luciferase knock-in reporter, 24 h; 100% = twice the neutral-well signal; reporter increase, % at 12.5 µM; 350,000 tested, 2% active; AID 602393; in the data active = activation above about 40%; inconclusive = no clear call, values can overlap the other calls;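 note: 0% = median of the plate's neutral control wells and 100% = double that signal; a rise in the Bmi1 reporter signal indicates esBAF inhibition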
* marks the source's active call; other numbers are inactive results; ? = inconclusive; nt = not tested or not shown.

SMILES | HSF1 inhib | HSF1 activator | Wnt act | SMARCA2 act | MITF act | esBAF inh
Cn1nnc(NC(=O)c2ccc(C(C)(C)C)cc2)n1 | 19 | 45 | nt | 6 | nt | 46*
C[C@H](CO)N1C[C@H](C)[C@@H](CN(C)C(=O)CC2CC2)Oc2ncc(C#C[C@@H](C)O)cc2C1=O | nt | nt | nt | nt | nt | -5
Cc1ccc(S(=O)(=O)Nc2ccc3c(c2)C(=O)N([C@H](C)CO)C[C@H](C)[C@H](CN(C)S(=O)(=O)c2ccc(C)cc2)OCCCC[C@H](C)O3)cc1 | nt | nt | nt | nt | nt | 6
C(=N\n1cnnc1)/c1ccc2c(c1)OCO2 | -4 | -25 | -2 | 1 | -8 | -1
C[C@@H]1CN([C@H](C)CO)C(=O)c2cc(NC(=O)Nc3ccc(C(F)(F)F)cc3)ccc2O[C@H]1CN(C)C(=O)NC1CCCCC1 | nt | nt | nt | nt | nt | 0
OC(COc1ccc(OCc2ccccc2)cc1)CN1CCOCC1 (centres undefined) | 1 | -4 | nt | -2 | 1 | -1
COc1ccc(C2CC(c3cccs3)=NN2C(=O)CCl)cc1OC (centres undefined) | 36 | ? | -3 | -9 | -83 | 20
Clc1cccc(Cc2c(-c3ccccc3)nc3ccc(Cl)cn23)c1 | nt | nt | 11 | 3 | nt | 16
COc1ccc(C(=O)Nc2nc3ccccc3s2)cc1OC | 36 | 71* | -1 | -1 | 78 | 78*
COc1ccc(Oc2ncnc3sccc23)cc1 | 1 | 20 | 9 | 3 | 88* | 45*
Cc1ccc(NC(=O)c2cnn(-c3ccccc3)c2NC(=O)c2ccco2)cc1C | -1 | 9 | 10 | nt | 20 | 55*
C[C@@H]1CN([C@@H](C)CO)C(=O)c2cc(NC(=O)CCN3CCOCC3)ccc2O[C@H]1CN(C)Cc1ccncc1 | nt | nt | nt | nt | nt | -3
Cc1ccc(S(=O)(=O)Nc2ccc3c(c2)C(=O)N([C@H](C)CO)C[C@H](C)[C@@H](CN(C)C(=O)Nc2c(C)noc2C)OCCCC[C@H](C)O3)cc1 | nt | nt | nt | nt | nt | -1
O=C(Nc1ccc2c(c1)CCCN2C(=O)c1ccccc1)c1ccccc1 | -2 | 9 | -2 | 3 | 34 | 46*
CN1c2ccsc2/C(=N/Nc2ccccc2)CS1(=O)=O | 38 | 46 | 6 | -1 | -6 | 58*
COCC(=O)N(C)C[C@H]1Oc2cc(-c3ccc(F)cc3)ccc2S(=O)(=O)N([C@H](C)CO)C[C@@H]1C | nt | nt | nt | nt | nt | -1
COCC(=O)Nc1ccc2c(c1)[C@H]1C[C@H](CC(=O)NCc3cccnc3)O[C@@H](CO)[C@H]1O2 | nt | nt | nt | nt | nt | -1
COc1ccc(NC(=O)N(C)C[C@@H]2Oc3cc(C#CCN(C)C)ccc3S(=O)(=O)N([C@@H](C)CO)C[C@@H]2C)cc1 | nt | nt | nt | nt | nt | -2
COc1ccc(Nc2cnn(-c3nc4ccccc4s3)c(=O)c2Cl)cc1 | 27 | 12 | -11 | 12* | 32 | nt
COc1ccc(C(=O)O/N=C2\CCS(=O)(=O)c3sccc32)cc1 | 0 | 5 | -2 | -4 | 5 | -8
CCOc1ccc(C=NNc2ccc(S(=O)(=O)Nc3ccccc3C(=O)O)cc2[N+](=O)[O-])cc1 | nt | nt | 37* | nt | -8 | -6
Cc1ccc(S(=O)(=O)Nc2ccc3c(c2)C(=O)N([C@H](C)CO)C[C@@H](C)[C@@H](CN(C)Cc2ccc(C(F)(F)F)cc2)OCCCC[C@H](C)O3)cc1 | nt | nt | nt | nt | nt | -13
CN(N=Nc1ccc([N+](=O)[O-])cc1)c1ccccc1 | 44 | 74* | 15 | 0 | 70 | nt
CCN1CCN(/C=N/c2nc3c(s2)CCCC3)CC1 | -55* | -60 | -11 | -1 | -63 | -66
COC(=O)c1ccc(OC(=O)CCN2c3ccccc3Sc3ccccc32)cc1 | 14 | 27 | 3 | -1 | -4 | nt
SMILES | HSF1 inhib | HSF1 activator | Wnt act | SMARCA2 act | MITF act | esBAF inh
O=C(O)CSc1nnc(-c2ccccc2)c(-c2ccccc2)n1 | -1 | -2 | -2 | -4 | 9 | -10
CC(=O)c1ccc(NC(=O)c2noc3c2CCCCC3)cc1 | 20 | 44 | nt | 4 | 89* | -2
O=C(NCC1CCOCC1)c1ccc2nc(Cc3cccc(Cl)c3)oc2c1 | 12 | 54* | 0 | 3 | 36 | 46*
COc1ccc(C2=NN(C)C(=NCc3ccccc3)SC2)cc1 | 22 | 53* | 7 | -2 | 29 | -1
O=C(Nc1ccc2nc(C3CC3)n(Cc3ccccc3)c(=O)c2c1)C1CC1 | 16 | 24 | 24 | 2 | 115* | 67*
CC1CCCCC12NC(=O)N(CC(=O)NC(=O)Nc1ccc3c(c1)OCCO3)C2=O (centres undefined) | 9 | 30 | 3 | 7 | 53 | 57*
O=C(CNC(=O)c1ccc(Br)cc1)NCC(=O)OCc1ccc(Cl)cc1 | -3 | 6 | -2 | -5 | -15 | 9
Cc1ccc2nc(-c3ccc4c(c3)OCCO4)cc(C(=O)O)c2c1 | 15 | 52* | nt | 1 | 3 | 8
COc1ccc2[nH]cc(/C=C/C(=O)c3ccccc3)c2c1 | 63 | 113* | 39* | 5 | ? | nt
Cc1ccc(-n2c(SCC(=O)Nc3cc(S(=O)(=O)N4CCOCC4)ccc3Cl)nc3ccccc3c2=O)cc1 | 29 | 73* | 2 | -3 | 1 | nt
O=C(Nc1ccc(F)c(F)c1)c1ccccc1 | nt | nt | 21 | 3 | 47 | 42*
Cc1nn2c(CN(C(=O)CN3CCOCC3)c3ccccc3)nnc2c2ccccc12 | -56* | -63 | -3 | -2 | -5 | nt
CO[C@H]1CN(C)C(=O)c2cc(NC(C)=O)ccc2OC[C@@H](C)N(CCc2ccccc2)C[C@@H]1C | nt | nt | nt | nt | nt | 3
NC(=O)c1sc2nc3c(c(-c4cccs4)c2c1N)CCCCC3 | ? | -60 | nt | -5 | 4 | nt
COc1ccc(-n2c(C)cc(C3=NNC(=NC4CC4)SC3)c2C)cc1 | nt | nt | 8 | 9.8* | 33 | nt
Cc1nc(-c2ccccc2)nc2[nH]c(-c3ccccc3)cc(=O)c12 | -3 | 10 | 6 | -2 | 22 | nt
O=C(CSc1nc2ccccc2[nH]1)Nc1ccc(F)c(F)c1 | -61* | -71 | -1 | -4 | 16 | -6
O=S(=O)(Nc1nc2ccccc2nc1Cl)c1ccc(Br)cc1 | -54* | -64 | -1 | -4 | -16 | 6
C[C@@H]1CN([C@H](C)CO)C(=O)Cc2cc(NC(=O)C3CC3)ccc2O[C@@H]1CN(C)S(C)(=O)=O | nt | nt | nt | nt | nt | 3
CCOC(=O)c1oc2c(c1C)C(=O)CCC2 | -3 | -5 | 1 | -3 | -8 | nt
CCOC(=O)c1c(C)c(C(=O)NCCc2ccccc2)c(C)n1C | 40 | 77* | ? | 6 | 39 | 38
CCOc1ccc(-c2noc(-c3csc([C@@H]4C[C@H](O)[C@@H](CO)O4)n3)n2)cc1 | nt | nt | -1 | 0 | nt | 81*
CCNc1nc(NCC)n2c(SCC(=O)Nc3ccc(Br)cc3F)nnc2n1 | 6 | 2 | 0 | 0 | 4 | nt
Cc1nc2ccccn2c1-c1ccnn1S(=O)(=O)c1ccc(F)cc1 | -67* | -71 | -1 | -2 | -13 | -31
N#Cc1cccc(-c2ccc3c(c2)[C@@H]2[C@@H](CCN2C(=O)c2ccccc2F)[C@@H](CO)N3)c1 | nt | nt | nt | nt | nt | -1
